Common to all, as to test: DAPPL (digital affinity profiling via proximity ligation, sequencing); 10 mM Tris-HCl pH 7.5, 50 mM NaCl, 1 mM DTT, 4% glycerol, room temperature, 30 min; GST-TFs on glutathione beads, 16-mer random dsDNA library, 0.1% formaldehyde crosslink after washing; high values mean tight binding
In test [1] the target is T1, FLI1 (Homo sapiens, UniProt Q01543 1-452).
T1 sequence: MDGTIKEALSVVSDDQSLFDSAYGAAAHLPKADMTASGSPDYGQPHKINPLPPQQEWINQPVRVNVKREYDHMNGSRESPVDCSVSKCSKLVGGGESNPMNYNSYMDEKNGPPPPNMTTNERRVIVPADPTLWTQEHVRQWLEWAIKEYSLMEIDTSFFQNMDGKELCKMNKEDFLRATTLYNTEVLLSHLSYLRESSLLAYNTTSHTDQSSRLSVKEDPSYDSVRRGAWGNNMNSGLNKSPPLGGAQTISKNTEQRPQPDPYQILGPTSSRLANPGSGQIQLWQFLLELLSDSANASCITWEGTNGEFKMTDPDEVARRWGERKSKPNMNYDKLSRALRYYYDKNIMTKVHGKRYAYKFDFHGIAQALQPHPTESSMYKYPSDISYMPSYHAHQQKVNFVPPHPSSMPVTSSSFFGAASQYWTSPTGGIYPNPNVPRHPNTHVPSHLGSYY
Conditions: protein: recombinant; tags: N-terminal GST; dsDNA, one strand shown. A digest of the protocol:
(§1)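 In yeast, human transcription factors were expressed with a GST fusion, then pulled down on glutathione beads and given DNA barcodes. Pooled with a tag-only sample, they were exposed to 200 nmole of a 16-mer random double-stranded DNA library (Tris/NaCl/DTT/glycerol buffer, room temperature, 30 min), washed, crosslinked with 0.1% formaldehyde, proximity-ligated using BsaI/T4 ligase for 1 h at 37 °C, PCR-amplified and read on an Illumina NextSeq500. Each hexamer's frequency of reads for a factor, divided by the matching frequency for the tag-only sample, gives the binding signal.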

Test [2] concerns the target T2, ELK1 (Homo sapiens, UniProt P19419 1-428).
T2 sequence: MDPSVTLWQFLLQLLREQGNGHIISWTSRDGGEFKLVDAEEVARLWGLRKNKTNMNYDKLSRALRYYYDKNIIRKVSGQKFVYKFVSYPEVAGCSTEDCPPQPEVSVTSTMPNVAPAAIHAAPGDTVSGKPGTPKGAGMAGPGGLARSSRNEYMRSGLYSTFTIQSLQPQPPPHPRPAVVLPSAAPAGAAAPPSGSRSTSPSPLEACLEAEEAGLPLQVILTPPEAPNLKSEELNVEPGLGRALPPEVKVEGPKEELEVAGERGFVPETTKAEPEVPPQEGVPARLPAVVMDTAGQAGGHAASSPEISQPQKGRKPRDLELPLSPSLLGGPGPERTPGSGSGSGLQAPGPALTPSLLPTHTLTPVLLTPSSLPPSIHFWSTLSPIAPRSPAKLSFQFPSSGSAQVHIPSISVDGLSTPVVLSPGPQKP
Conditions: protein: recombinant; tags: N-terminal GST; dsDNA, one strand shown. A digest of the protocol:
as §1

Test [3] has as its target T3, GABPA (Homo sapiens, UniProt Q06546 1-454).
T3 sequence: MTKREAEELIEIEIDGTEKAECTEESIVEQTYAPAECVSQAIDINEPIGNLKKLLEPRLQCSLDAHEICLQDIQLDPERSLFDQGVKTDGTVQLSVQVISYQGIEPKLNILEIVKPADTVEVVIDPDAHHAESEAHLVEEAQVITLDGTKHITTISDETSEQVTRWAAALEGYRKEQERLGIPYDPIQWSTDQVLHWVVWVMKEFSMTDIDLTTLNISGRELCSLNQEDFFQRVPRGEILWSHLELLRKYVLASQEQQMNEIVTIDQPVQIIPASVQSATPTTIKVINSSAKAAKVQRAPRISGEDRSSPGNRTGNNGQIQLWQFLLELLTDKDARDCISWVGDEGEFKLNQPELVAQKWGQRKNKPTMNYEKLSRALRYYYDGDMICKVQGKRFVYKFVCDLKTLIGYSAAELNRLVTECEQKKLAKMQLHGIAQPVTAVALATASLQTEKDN
Conditions: protein: recombinant; tags: N-terminal GST; dsDNA, one strand shown. The procedure, abridged: as §1

The target of test [4] is T4, ERG (Homo sapiens, UniProt P11308 1-479).
T4 sequence: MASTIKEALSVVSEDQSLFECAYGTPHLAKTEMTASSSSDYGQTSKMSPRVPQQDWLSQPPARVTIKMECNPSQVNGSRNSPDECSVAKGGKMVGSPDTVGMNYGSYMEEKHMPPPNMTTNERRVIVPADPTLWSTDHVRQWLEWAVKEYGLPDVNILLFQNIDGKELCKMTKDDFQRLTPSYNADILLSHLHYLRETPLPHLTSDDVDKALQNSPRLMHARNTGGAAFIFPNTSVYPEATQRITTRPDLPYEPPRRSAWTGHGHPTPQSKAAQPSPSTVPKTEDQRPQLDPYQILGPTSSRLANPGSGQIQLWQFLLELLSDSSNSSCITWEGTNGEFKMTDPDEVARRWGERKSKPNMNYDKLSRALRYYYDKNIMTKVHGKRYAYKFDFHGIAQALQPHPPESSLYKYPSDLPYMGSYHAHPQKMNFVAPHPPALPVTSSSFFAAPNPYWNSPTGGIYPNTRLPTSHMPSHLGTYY
Conditions: protein: recombinant; tags: N-terminal GST; dsDNA, one strand shown. The procedure, abridged: as §1

For test [5], the target named is ELF1 (Homo sapiens, UniProt P32519 1-619). Conditions: protein: recombinant; tags: N-terminal GST; dsDNA, one strand shown. A digest of the protocol:
as §1

The target in test [6] is T5, EHF (Homo sapiens, UniProt Q9NZC4 1-300).
T5 sequence: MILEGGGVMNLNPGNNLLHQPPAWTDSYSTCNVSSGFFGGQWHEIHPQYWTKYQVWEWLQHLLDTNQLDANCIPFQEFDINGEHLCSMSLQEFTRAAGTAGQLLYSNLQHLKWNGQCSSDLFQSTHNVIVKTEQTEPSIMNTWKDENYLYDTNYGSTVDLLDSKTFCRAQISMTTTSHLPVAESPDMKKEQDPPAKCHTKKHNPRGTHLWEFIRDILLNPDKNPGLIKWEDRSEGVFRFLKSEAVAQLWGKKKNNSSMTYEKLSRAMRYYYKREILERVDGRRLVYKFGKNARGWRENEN
Conditions: protein: recombinant; tags: N-terminal GST; dsDNA, one strand shown. A digest of the protocol:
as §1

For test [7], the target named is SPI1 (Homo sapiens, UniProt P17947 1-270). Conditions: protein: recombinant; tags: N-terminal GST; dsDNA, one strand shown. The procedure, abridged: as §1
The target in test [8] is SPIB (Homo sapiens, UniProt Q01892 1-262). Conditions: protein: recombinant; tags: N-terminal GST; dsDNA, one strand shown. A digest of the protocol: as §1
Test [9] has as its target T6, ELK3 (Homo sapiens, UniProt P41970 1-407).
T6 sequence: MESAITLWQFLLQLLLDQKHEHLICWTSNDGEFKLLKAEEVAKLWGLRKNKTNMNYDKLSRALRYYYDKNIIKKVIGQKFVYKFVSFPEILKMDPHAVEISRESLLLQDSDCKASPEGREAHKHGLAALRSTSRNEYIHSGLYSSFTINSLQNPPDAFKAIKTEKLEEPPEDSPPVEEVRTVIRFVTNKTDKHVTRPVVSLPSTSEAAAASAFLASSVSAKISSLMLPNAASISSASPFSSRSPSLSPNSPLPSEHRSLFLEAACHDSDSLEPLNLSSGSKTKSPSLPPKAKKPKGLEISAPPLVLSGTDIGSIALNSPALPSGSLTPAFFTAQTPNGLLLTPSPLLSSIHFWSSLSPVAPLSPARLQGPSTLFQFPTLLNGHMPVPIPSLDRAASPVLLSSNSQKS
Conditions: protein: recombinant; tags: N-terminal GST; dsDNA, one strand shown. A digest of the protocol:
as §1

The target of test [10] is ETV5 (Homo sapiens, UniProt P41161 1-510). Conditions: protein: recombinant; tags: N-terminal GST; dsDNA, one strand shown. The procedure, abridged: as §1
Test [11] addresses HSF1 (Homo sapiens, UniProt Q00613 1-529). Conditions: protein: recombinant; tags: N-terminal GST; chain copies: 3; dsDNA, one strand shown. A digest of the protocol:
as §1

In test [12] the target is T7, SPIC (Homo sapiens, UniProt Q8N5J4 1-248).
T7 sequence: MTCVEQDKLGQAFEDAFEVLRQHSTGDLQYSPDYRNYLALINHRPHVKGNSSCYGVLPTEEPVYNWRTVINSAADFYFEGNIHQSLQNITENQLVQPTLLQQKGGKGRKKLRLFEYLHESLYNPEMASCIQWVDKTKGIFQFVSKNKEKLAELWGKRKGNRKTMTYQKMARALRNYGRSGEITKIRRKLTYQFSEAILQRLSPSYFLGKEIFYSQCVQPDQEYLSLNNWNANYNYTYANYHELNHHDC
Conditions: protein: recombinant; tags: N-terminal GST; dsDNA, one strand shown. The procedure, abridged:
as §1

In test [13] the target is ELF4 (Homo sapiens, UniProt Q99607 1-663). Conditions: protein: recombinant; tags: N-terminal GST; dsDNA, one strand shown. A digest of the protocol: as §1
Test [14] has as its target T8, ELK4 (Homo sapiens, UniProt P28324-2 1-405).
T8 sequence: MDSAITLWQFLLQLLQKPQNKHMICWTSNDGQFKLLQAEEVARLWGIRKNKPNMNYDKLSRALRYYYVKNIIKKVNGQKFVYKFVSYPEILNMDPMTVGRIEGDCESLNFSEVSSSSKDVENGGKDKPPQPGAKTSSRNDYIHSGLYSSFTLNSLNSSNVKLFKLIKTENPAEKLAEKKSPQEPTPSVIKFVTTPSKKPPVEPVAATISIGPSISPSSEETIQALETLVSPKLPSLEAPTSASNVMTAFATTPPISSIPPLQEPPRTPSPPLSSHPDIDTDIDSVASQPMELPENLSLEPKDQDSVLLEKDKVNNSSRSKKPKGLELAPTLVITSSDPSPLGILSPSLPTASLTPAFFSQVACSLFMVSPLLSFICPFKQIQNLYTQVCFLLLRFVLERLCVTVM
Conditions: protein: recombinant; tags: N-terminal GST; dsDNA, one strand shown. The procedure, abridged:
as §1

Test [15] addresses T9, ETV2 (Homo sapiens, UniProt O00321 1-342).
T9 sequence: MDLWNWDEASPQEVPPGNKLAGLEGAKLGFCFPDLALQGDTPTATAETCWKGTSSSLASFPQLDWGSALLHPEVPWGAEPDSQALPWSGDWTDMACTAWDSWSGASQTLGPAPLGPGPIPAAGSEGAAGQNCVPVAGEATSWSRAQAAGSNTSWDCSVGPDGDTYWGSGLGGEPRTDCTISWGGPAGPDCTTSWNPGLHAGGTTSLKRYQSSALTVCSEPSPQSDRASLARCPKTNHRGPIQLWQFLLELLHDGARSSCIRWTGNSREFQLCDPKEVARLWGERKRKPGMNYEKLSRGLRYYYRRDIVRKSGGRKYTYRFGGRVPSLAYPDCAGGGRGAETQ
Conditions: protein: recombinant; tags: N-terminal GST; dsDNA, one strand shown. A digest of the protocol: as §1

Test [16] concerns the target T10, ELF3 (Homo sapiens, UniProt P78545 1-371).
T10 sequence: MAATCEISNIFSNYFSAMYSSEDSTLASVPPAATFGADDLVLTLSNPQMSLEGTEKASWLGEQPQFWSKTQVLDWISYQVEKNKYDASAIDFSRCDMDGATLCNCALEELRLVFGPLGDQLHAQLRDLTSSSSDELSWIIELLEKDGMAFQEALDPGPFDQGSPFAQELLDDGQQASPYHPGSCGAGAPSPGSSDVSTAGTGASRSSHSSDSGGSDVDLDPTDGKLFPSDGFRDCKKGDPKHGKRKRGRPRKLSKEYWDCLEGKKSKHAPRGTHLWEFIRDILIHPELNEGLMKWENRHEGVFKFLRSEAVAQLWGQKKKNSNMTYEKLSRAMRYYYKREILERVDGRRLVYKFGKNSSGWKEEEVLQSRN
Conditions: protein: recombinant; tags: N-terminal GST; dsDNA, one strand shown. A digest of the protocol:
as §1

In test [17] the target is CRX (Homo sapiens, UniProt O43186 1-299). Conditions: protein: recombinant; tags: N-terminal GST; dsDNA, one strand shown. The procedure, abridged:
as §1

Test [18] concerns the target ETV1 (Homo sapiens, UniProt P50549 1-477). Conditions: protein: recombinant; tags: N-terminal GST; dsDNA, one strand shown. A digest of the protocol:
as §1

This is an account of results in paper PMC7862700, “An all-to-all approach to the identification of sequence-specific readers for epigenetic DNA modifications on cytosine”.

ELF4, sequence (Q99607 whole entry): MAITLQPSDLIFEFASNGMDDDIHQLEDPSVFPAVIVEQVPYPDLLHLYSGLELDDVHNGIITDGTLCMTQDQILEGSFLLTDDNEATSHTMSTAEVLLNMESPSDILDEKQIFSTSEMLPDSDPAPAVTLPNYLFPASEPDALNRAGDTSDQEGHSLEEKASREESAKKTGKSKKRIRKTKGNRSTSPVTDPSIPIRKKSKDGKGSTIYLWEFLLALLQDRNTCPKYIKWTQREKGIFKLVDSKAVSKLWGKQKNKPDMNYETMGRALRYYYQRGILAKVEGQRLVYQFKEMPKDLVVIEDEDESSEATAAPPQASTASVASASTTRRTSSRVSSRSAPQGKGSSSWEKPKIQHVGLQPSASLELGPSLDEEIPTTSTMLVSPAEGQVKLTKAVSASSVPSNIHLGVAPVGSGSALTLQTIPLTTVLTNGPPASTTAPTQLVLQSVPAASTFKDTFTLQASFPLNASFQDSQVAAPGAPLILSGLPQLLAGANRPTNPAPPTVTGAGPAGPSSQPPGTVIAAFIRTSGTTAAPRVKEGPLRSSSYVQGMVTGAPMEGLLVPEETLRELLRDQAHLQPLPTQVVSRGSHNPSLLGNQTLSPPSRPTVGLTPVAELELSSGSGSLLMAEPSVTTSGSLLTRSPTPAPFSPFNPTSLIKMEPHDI
CRX, sequence (O43186 whole entry): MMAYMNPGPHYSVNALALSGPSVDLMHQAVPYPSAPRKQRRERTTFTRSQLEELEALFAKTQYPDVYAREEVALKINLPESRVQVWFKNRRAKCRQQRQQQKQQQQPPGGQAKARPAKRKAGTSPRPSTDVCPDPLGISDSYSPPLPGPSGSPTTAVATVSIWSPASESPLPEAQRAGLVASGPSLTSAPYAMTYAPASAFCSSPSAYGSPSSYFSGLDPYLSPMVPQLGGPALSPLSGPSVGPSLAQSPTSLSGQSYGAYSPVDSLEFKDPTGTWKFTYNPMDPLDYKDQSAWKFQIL
ETV5, sequence (P41161 whole entry): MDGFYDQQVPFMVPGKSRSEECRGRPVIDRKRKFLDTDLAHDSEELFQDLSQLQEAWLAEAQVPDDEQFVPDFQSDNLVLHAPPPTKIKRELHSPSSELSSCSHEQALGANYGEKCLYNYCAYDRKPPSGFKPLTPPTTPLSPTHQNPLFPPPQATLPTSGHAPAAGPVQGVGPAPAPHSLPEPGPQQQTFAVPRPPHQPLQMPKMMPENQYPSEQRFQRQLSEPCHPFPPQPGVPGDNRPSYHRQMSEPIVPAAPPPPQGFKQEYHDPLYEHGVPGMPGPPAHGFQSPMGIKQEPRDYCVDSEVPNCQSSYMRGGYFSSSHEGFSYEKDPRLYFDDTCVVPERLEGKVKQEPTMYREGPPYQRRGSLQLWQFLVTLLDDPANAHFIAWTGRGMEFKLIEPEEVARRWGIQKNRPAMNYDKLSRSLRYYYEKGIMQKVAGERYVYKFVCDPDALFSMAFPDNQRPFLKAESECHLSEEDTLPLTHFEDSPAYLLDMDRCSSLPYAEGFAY
ELF1, sequence (P32519 whole entry): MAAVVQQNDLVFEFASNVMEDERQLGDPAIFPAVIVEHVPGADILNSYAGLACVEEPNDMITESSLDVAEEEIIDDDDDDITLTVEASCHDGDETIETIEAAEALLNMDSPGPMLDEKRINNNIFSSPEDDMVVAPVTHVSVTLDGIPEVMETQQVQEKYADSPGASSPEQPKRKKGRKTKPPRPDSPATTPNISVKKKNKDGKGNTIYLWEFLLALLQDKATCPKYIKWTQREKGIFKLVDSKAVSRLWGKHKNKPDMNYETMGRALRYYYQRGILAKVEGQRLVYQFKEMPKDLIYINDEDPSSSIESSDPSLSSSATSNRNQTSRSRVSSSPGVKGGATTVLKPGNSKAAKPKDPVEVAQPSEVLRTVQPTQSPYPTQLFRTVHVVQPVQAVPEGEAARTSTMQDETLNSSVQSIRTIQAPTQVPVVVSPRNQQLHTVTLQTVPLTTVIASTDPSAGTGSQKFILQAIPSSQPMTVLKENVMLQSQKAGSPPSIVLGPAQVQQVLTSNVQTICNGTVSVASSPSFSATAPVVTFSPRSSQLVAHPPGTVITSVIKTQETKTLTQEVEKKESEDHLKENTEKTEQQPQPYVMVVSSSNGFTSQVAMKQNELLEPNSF
ETV1, sequence (P50549 whole entry): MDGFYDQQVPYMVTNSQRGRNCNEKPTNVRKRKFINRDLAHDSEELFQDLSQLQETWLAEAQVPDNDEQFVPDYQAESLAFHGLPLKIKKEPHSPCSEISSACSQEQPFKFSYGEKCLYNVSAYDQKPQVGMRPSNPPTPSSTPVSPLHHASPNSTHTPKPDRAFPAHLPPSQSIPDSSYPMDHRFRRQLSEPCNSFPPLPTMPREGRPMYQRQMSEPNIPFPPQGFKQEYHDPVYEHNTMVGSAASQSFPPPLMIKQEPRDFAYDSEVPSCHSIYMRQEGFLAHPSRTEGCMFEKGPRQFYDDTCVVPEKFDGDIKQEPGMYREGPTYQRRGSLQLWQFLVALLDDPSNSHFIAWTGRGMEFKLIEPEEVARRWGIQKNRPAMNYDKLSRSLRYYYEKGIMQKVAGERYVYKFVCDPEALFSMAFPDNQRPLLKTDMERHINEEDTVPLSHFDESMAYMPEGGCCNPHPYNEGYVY
HSF1, sequence (Q00613 whole entry): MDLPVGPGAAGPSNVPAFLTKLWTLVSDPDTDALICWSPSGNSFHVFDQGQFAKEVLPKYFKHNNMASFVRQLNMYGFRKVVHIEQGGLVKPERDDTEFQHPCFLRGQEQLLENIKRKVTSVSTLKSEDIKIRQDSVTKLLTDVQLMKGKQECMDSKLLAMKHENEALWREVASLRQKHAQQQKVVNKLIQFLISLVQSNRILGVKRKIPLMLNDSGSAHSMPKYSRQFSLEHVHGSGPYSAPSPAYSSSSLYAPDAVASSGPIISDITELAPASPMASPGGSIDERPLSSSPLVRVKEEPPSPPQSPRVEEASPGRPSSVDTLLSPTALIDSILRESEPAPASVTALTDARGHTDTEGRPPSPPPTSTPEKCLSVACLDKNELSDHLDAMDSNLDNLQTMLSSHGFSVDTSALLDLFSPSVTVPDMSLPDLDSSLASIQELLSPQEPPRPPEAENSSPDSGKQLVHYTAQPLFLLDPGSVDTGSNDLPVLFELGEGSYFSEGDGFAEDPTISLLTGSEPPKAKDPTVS
SPIB, sequence (Q01892 whole entry): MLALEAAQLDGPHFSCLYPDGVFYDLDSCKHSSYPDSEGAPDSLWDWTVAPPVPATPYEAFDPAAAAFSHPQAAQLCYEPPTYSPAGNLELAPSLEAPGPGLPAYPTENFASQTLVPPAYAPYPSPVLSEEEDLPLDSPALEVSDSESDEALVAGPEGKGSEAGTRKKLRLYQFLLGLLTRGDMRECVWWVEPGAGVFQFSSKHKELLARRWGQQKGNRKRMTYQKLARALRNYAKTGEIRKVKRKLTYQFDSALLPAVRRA

Turning to TAATGT, the binding signal in test [1] was 1.15 fold enrichment (6-mer frequency, TF over GST control); in test [2], 1.02 fold enrichment (6-mer frequency, TF over GST control); in test [3], 1.08 fold enrichment (6-mer frequency, TF over GST control); in test [4], 1.09 fold enrichment (6-mer frequency, TF over GST control); in [5] it was 1.11 fold enrichment (6-mer frequency, TF over GST control); in test [6], 1.07 fold enrichment (6-mer frequency, TF over GST control). The binding signal was 1.06 fold enrichment (6-mer frequency, TF over GST control) in [7]; 1.05 fold enrichment (6-mer frequency, TF over GST control) in test [8]; 1.09 fold enrichment (6-mer frequency, TF over GST control) in test [9]; 1.14 fold enrichment (6-mer frequency, TF over GST control) in test [10]; 1.19 fold enrichment (6-mer frequency, TF over GST control) in [11]; 1.21 fold enrichment (6-mer frequency, TF over GST control) in test [12]. The binding signal in [13] was 1.11 fold enrichment (6-mer frequency, TF over GST control); in test [14] it was 1.19 fold enrichment (6-mer frequency, TF over GST control); in [15], 1.08 fold enrichment (6-mer frequency, TF over GST control); in test [16] it was 1.04 fold enrichment (6-mer frequency, TF over GST control); in test [17] it was 1.5 fold enrichment (6-mer frequency, TF over GST control); in test [18], 1.16 fold enrichment (6-mer frequency, TF over GST control).
